# Sampled rows, rich in hits. Any-hit rate of the full collection: about 1.9%.
# LANA-H2B inh: blockers of LANA interaction with H2A/H2B – biochemical, FP readout, HTS, primary screen. Protein LANA1 (Human herpesvirus 8 type P (isolate GK18)), Q9QR71. cell-free LANA-H2A/H2B peptide, fluorescence polarization. inhibition, % (concentration not given with the values). actives 0.6% (n = 320,000); in the data active = inhibition mostly above about 10%, no sharp cut-off; inactive = mostly below about 6.7%
# GLD-1 RNA inh: GLD-1/TGE RNA complex disruptors, primary screen, biochemical, fluorescence polarization. Female germline-specific tumor suppressor gld-1 (Caenorhabditis elegans), Q17339. purified GLD-1 + fluorescein TGE RNA. inhibition, % at 5.96 µM. actives 0.44% (n = 320,000);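 active = percent inhibition above a per-plate cutoff, the plate mean of test compounds plus 3 SD, cut at about 30% in these data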;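 also: 0% = DMSO wells with GLD-1 and probe and 100% = wells lacking GLD-1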
# MCL1 BIM primary: inhibitors of MCL1 binding to BIM-BH3, primary screen, biochemical, fluorescence polarization | GST-MCL1 / FITC-Bim-BH3 fluorescence polarization | Induced myeloid leukemia cell differentiation protein Mcl-1 (Homo sapiens), Q07820 | actives 0.68% (n = 320,000) | AID 2057, 2009 | inhibition, % at 10.9 µM;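 active = inhibition above the mean inhibition of all tested compounds plus 3 SD, set per campaign, cut at about 40% in these data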;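 also: 0% = DMSO wells and 100% = unlabeled Bim-BH3 peptide control; higher means more loss of mP so more displacement of Bim peptide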
# MEX-5 binding: MEX-5 zinc finger RNA-binding disruptors – biochemical, C. elegans, fluorescence polarization, MLPCN library, primary screen; MEX-5/FITC-TCR2 RNA binding; hits give low values; activity score (negative = inhibition of binding), % at 10 µM; Zinc finger protein mex-5 (Caenorhabditis elegans), Q9XUB2; AID 1832, 2009; actives 0.38% (n = 300,000);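 active = inhibition past about -25% in most replicates, and total fluorescence under double the plate's negative control median, limit read from the data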;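 also: 0% = DMSO and -100% = 5 µM competing unlabeled TCR2 RNA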
# Target sequence (Q9XUB2 whole entry, looked up): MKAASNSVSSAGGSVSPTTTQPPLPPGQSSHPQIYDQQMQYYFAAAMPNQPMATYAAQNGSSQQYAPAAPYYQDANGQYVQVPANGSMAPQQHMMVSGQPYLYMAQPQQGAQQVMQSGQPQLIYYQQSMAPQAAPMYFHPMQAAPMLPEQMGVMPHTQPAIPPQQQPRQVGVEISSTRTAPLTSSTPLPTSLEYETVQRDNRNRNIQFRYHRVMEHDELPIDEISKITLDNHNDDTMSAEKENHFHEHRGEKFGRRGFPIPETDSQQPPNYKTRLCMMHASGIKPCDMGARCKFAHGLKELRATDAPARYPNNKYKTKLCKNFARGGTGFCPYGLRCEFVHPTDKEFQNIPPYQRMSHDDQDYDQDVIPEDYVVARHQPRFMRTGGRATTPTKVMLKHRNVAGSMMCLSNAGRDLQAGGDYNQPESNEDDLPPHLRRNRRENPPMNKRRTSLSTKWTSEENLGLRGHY
# Bcl-xL primary: inhibitors of human Bcl-xL, primary screen, biochemical, fluorescence polarization, HTS | Bcl-2-like protein 1 (Homo sapiens), Q07817 | GST-Bcl-xL / FITC-Bim BH3 peptide fluorescence polarization | inhibition, % at 10.9 µM | actives 0.7% (n = 320,000) | AID 2129, 2009;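 active = inhibition above the mean of all tested compounds plus 3 SD, cutoff set per campaign, cut at about 30% in these data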;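 also: 0% = DMSO wells and 100% = unlabeled Bim-BH3 peptide competitor; inhibitors lower millipolarization by displacing the labeled peptide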
# CR mimetic SO: reduction of superoxide in aged yeast, primary screen, HTS | superoxide response (% of plate mean), % at 10 µM | actives 0.18% (n = 330,000) | AID 2690, 2010 | S. cerevisiae aged cells, superoxide DHE fluorescence; hits give low values;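 active = superoxide response under a set limit, about three screen SD below normal, cut at about 65% in these data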;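 also: yeast aged for seven days with compound at 30 °C before DHE staining; 100% = average MFI of all compound-treated wells on the plate with controls excluded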
# Starred values were filed as active, the others as inactive; x = not tested or not shown; + = active, no number.
SMILES,LANA-H2B inh,GLD-1 RNA inh,MCL1 BIM primary,MEX-5 binding,Bcl-xL primary,CR mimetic SO
COc1cccc(CN2C(=O)c3ccccc3S2(=O)=O)c1,-2.9,2.4,0.2,-4.2,5.3,97.2
Cc1ccc(NC(=O)c2ccc(=O)[nH]n2)cc1S(=O)(=O)Nc1ccc(SC(F)F)cc1,0.2,-0.9,x,x,x,103.6
COc1cccc(CCN2C(=O)C(=O)N([C@@H](CNCc3ccccc3)Cc3ccccc3F)C[C@@H]2C(C)(C)C)c1,0.3,181.4*,5.9,x,4.9,93.3
COc1cc(NC(=O)Cc2ccc(S(=O)(=O)N3CCOCC3)s2)c(OC)cc1Cl,3.7,4.5,-2.0,0.8,3.9,92.1
CC1CCCCN1CCNC(=O)c1ccc2c(c1)N(Cc1cccc(Cl)c1)C(=O)c1ccccc1S2=O (stereo unspecified),17.7*,-9.1,5.0,0.0,0.9,90.2
COc1ccc(/C=C2\CCCc3c2nc2ccccc2c3C(=O)OCC(=O)c2c(N)n(C)c(=O)n(C)c2=O)cc1,x,100.9*,39.2,-0.5,41.1*,94.6
COc1ccc(Cl)c2sc(N(CCN(C)C)C(=O)c3ccc4c(c3)OCCO4)nc12,-4.0,3.7,-14.2,1.2,-0.1,92.9
C/C=C/c1ccc(OCC(=O)Nc2cc(S(=O)(=O)N3CCOCC3)ccc2N2CCCC2)c(OC)c1,-5.0,7.4,0.1,0.9,0.4,120.1
O=C(NCCc1ccccc1)C1CCN(c2nc3ccccc3o2)CC1,14.3*,1.0,-5.1,0.3,-4.0,93.9
C=CCN(CC=C)C(=O)COC(=O)c1ccc(Sc2ncn[nH]2)c([N+](=O)[O-])c1,-2.5,4.8,4.2,-18.0,3.6,117.2
C(=N\NC1=Nc2cccc3cccc1c23)/c1ccccc1,-2.4,32.5*,-20.0,-10.8,-2.1,95.2
COc1ccccc1-c1nnc(NC(=O)c2ccc(S(=O)(=O)N(C)C)cc2)o1,0.0,-2.8,2.1,-0.7,4.2,89.9
Cc1cc(C)nc(NN2C(=O)C=CC2=O)n1,-10.5,2.1,7.8,-28.7*,8.6,100.0
COc1ccccc1CNC(=O)c1cc(C)nn1-c1ccccc1,-2.5,3.0,2.8,0.5,2.8,43.6*
NS(=O)(=O)c1ccc(Sc2nc3ccccc3s2)c([N+](=O)[O-])c1,2.6,6.5,3.1,-3.1,2.1,109.9
C=CCN1C(=O)C2(OCCCO2)c2cccc(C)c21,-5.7,-9.1,5.1,2.2,5.4,101.6
CCNC(=O)c1c(N)sc2c1CCCCC2,-1.4,23.8,38.5,-7.2,38.7*,114.1
O=C(O)c1ccc2c(c1)C1C=CCC1C(c1ccncc1)N2 (stereo unspecified),-4.0,9.2,18.9,-23.9,18.0,113.2
CC(C)OCC(O)CN1CCN(CCN2C(=O)c3cccc4cccc(c34)C2=O)CC1 (stereo unspecified),-2.5,13.8,0.5,-59.3*,-3.3,105.5
CCOc1ccc(S(=O)(=O)Nc2cc(SCC(=O)O)c(O)c3ccccc23)cc1,2.2,x,x,-50.9*,x,122.7
Nc1sc2c(c1C(=O)NC1CC1)CCCC2,1.5,2.0,x,x,x,99.4
O=C(/C=C/c1ccoc1)c1ccccc1O,-10.2,-5.3,3.1,2.8,4.0,101.2
Oc1c(C=Nc2ccccc2Cl)[nH]c2ccccc12,1.2,11.5,28.1,-29.0*,39.0*,110.7
CC1(C)CC(=O)C2=C(C1)N1C(=C(C#N)C2c2ccc(Cl)cc2)N=C(N)c2ccccc21 (stereo unspecified),2.8,60.5*,2.9,-0.1,6.4,111.8
COCCN(CCOC)S(=O)(=O)c1ccc(C(=O)Nc2nnc(C3CC3)o2)cc1,+,-4.1,0.6,1.7,4.1,81.3
CNS(=O)(=O)c1cc2c3c(cccc3c1)C(=O)NC2=O,0.7,1.9,20.8,1.5,32.3*,92.4
CCc1[nH]nc2c1C1(CCN(C(=O)c3ccccc3)CC1)C(C#N)=C(N)O2,0.7,-4.2,-1.2,-1.8,2.2,110.2

# Bioassay records deposited in PubChem BioAssay by several laboratories.
